# Laboratory results as given in PubChem BioAssay.
# Calls of active or inactive are those of the source.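 The calls were made as follows: active = luciferase signal above three times the same-plate solvent-only control wells; inactive = the rest.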
# Target: Mitogen-activated protein kinase 7 (Homo sapiens) (UniProt Q13164)
# Test: ERK5 transactivation activators in reporter cells, primary screen, cell-based, HTS (AID 1508626);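 also: luciferase driven by Gal4-ERK5 fusion binding five Gal4 sites before minimal TATA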
# Details: HeLa Gal4-ERK5 transactivation, 18 h, at 5 µM, active compounds read high
# Chain of Mitogen-activated protein kinase 7 (Homo sapiens) (Q13164 whole entry, looked up, the tested form may be a part): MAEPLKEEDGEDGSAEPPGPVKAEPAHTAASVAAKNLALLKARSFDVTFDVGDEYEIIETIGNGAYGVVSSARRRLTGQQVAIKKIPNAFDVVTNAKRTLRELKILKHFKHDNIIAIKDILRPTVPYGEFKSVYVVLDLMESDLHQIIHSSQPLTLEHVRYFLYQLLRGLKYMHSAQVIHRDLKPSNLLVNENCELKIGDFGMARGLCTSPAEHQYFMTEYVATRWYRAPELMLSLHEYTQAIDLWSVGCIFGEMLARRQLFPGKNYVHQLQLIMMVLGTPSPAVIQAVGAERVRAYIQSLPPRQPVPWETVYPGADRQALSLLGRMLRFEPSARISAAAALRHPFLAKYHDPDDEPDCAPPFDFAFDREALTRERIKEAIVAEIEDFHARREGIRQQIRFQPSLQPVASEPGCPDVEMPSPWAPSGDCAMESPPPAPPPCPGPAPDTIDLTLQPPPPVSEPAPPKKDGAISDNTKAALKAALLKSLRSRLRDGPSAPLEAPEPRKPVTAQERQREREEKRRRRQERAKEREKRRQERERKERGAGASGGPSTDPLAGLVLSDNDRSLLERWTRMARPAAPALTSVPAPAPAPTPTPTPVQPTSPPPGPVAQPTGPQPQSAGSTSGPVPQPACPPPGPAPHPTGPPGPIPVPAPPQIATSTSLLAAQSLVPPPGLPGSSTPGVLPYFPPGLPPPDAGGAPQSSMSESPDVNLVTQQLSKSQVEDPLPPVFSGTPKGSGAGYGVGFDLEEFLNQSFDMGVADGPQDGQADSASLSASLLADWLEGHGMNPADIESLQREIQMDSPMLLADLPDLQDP
row,SMILES,luciferase signal
1,CC(C)(O)[C@@H]1CC[C@](C)([C@H]2[C@@H](O)C[C@@]3(C)[C@@H]4C[C@H](O[C@@H]5O[C@H](CO)[C@@H](O)[C@H](O)[C@H]5O)[C@H]5C(C)(C)[C@@H](O[C@@H]6OC[C@@H](O)[C@H](O)[C@H]6O)CC[C@@]56C[C@@]46CC[C@]23C)O1,52 AU (inactive)
2,Cc1cccc2c3c(ccc12)C1=C(C(=O)C3=O)[C@@H](C)CO1,156 AU (inactive)
3,CC(=O)O[C@H]1CC[C@@]2(C)[C@@H](CC[C@@H]3[C@@H]2CC(=O)[C@]2(C)[C@@H]4[C@H](C[C@@H]32)O[C@]2(CC[C@@H](C)CO2)[C@H]4C)C1,56 AU (inactive)
4,CCCCC/C=C/CCC(=O)N[C@H]1[C@H](Oc2c3cc4cc2Oc2ccc(cc2Cl)[C@@H](O[C@@H]2O[C@H](CO)[C@@H](O)[C@H](O)[C@H]2NC(C)=O)[C@@H]2NC(=O)[C@H](NC(=O)[C@@H]4NC(=O)[C@H]4NC(=O)C(Cc5ccc(c(Cl)c5)O3)NC(=O)[C@@H](N)c3ccc(O)c(c3)Oc3cc(O)cc4c3)c3ccc(O)c(c3)-c3c(OC4O[C@H](CO)[C@@H](O)[C@H](O)[C@@H]4O)cc(O)cc3[C@@H](C(=O)O)NC2=O)O[C@H](CO)[C@@H](O)[C@@H]1O (stereo partly specified),52 AU (inactive)
5,CO[C@H]1O[C@H](CO)C(O[C@@H]2OC(C(=O)O)[C@@H](O[C@H]3O[C@H](COS(=O)(=O)O)C(O[C@@H]4OC(C(=O)O)[C@@H](O[C@H]5O[C@H](CO)C(O[C@@H]6OC(C(=O)O)[C@@H](O[C@H]7O[C@H](COS(=O)(=O)O)C(O[C@@H]8OC(C(=O)O)=C[C@H](O)C8OS(=O)(=O)O)[C@H](O)[C@H]7NC(C)=O)[C@H](O)[C@H]6O)[C@H](O)[C@H]5NC(C)=O)[C@H](O)[C@H]4O)[C@H](O)[C@H]3NC(C)=O)[C@H](O)[C@H]2O)[C@H](O)[C@H]1NC(C)=O (stereo partly specified),100 AU (inactive)
6,CC1CCC2(OC1)OC1CC3C4CCC5C[C@@H](O)CCC5(C)C4=CCC3(C)C1C2C (stereo partly specified),644 AU (active)
